According to the OligoGym collection:

Assays:
Experiment in all cases: pooled miR-30 sensor sort-seq; sequence = guide strand
Details in all cases: shRNA
[1] = target: SLC7A11
[2] = target: SLC6A17
[3] = target: SLC6A18
[4] = target: SLC6A3
Also: reference of the scale not given here.

## TAATACTTGAATCTCTTCCTGA
[1]
  sensor-assay potency score (higher = more potent): 0.636

## TATATAGTGCCACACACCGATG
[2]
  sensor-assay potency score (higher = more potent): -1.62

## TTCAGTGTCTGCCGGTACCAGA
[3]
  sensor-assay potency score (higher = more potent): -1.1

## TTCAGTAACAAAGTTGAGGTAA
[1]
  sensor-assay potency score (higher = more potent): 0.0391

## TATTGATGTGGCACGCACCTGA
[4]
  sensor-assay potency score (higher = more potent): -0.154

## TAATGGACCAAAGACTTCCAAA
[1]
  sensor-assay potency score (higher = more potent): -1.33

## TACTGCAGCTTACTGTTCCAGG
[2]
  sensor-assay potency score (higher = more potent): -0.506

## TATTCTTGTAAACAAAAACTGC
[4]
  sensor-assay potency score (higher = more potent): -1.01

## TTGTAGGACACGGAGAGGGTGT
[2]
  sensor-assay potency score (higher = more potent): -0.674

## TAATTAGCTGCATAACTCCAGG
[1]
  sensor-assay potency score (higher = more potent): -0.703

## TTTAGGACCATCACTACAGTTA
[1]
  sensor-assay potency score (higher = more potent): -0.265

## TTTGTATCGAAGATAAATCAGC
[1]
  sensor-assay potency score (higher = more potent): -1.16

## TAAACGACACCCACAACCTCGA
[3]
  sensor-assay potency score (higher = more potent): -0.526

## AAGAAGAACATGACGGACCAGA
[2]
  sensor-assay potency score (higher = more potent): 0.0729

## TTGGTGAACTTGTTGTAGCTGG
[4]
  sensor-assay potency score (higher = more potent): 0.547

## ATATATAGTGCCACACACCGAT
[2]
  sensor-assay potency score (higher = more potent): 0.0995

## ATGGTGTTGTAGTACAGGCTGA
[3]
  sensor-assay potency score (higher = more potent): -0.98

## TAAAGTTCTGCGTTTGACCTTT
[1]
  sensor-assay potency score (higher = more potent): 0.169

## TAGTGCCACACACCGATGCTGC
[2]
  sensor-assay potency score (higher = more potent): -1.34

## TTGTAGTACAGGCTGATCAGGA
[3]
  sensor-assay potency score (higher = more potent): -0.436

## TTGTATCTCAGTGGCTTCCAGA
[3]
  sensor-assay potency score (higher = more potent): -0.724

## TGAAGTAAATCACCTTCCCTGT
[3]
  sensor-assay potency score (higher = more potent): -0.768

## ATTGTCGAAAATCTCCAGCCAG
[3]
  sensor-assay potency score (higher = more potent): -0.569

## ATAATTATCAGAATTGCTGTGA
[1]
  sensor-assay potency score (higher = more potent): 0.593

## TAGCAGTTGTTGGTGAACTTGT
[4]
  sensor-assay potency score (higher = more potent): -0.216

## TTCGCAAACATAAAAACTGTTG
[4]
  sensor-assay potency score (higher = more potent): -1.05

## ATCTGCTGGATGTCGTCGCTGA
[4]
  sensor-assay potency score (higher = more potent): -0.478

## TACTTCTTCAGTAACAAAGTTG
[1]
  sensor-assay potency score (higher = more potent): -0.481

## TTACAGCAACACAAGACACGGC
[4]
  sensor-assay potency score (higher = more potent): 0.179

## TTGTCGAAAATCTCCAGCCAGT
[3]
  sensor-assay potency score (higher = more potent): -1.14

## TTGTTGGTGAACTTGTTGTAGC
[4]
  sensor-assay potency score (higher = more potent): -0.855

## TTTTGTAGCACAGGTAGGGGAA
[4]
  sensor-assay potency score (higher = more potent): -0.466

## TTTTTGTAGCACAGGTAGGGGA
[4]
  sensor-assay potency score (higher = more potent): -0.961

## TTCTTCAGTAACAAAGTTGAGG
[1]
  sensor-assay potency score (higher = more potent): -0.835

## TTAATTAGCTGCATAACTCCAG
[1]
  sensor-assay potency score (higher = more potent): 0.313

## TATATGTGTAATGACCTCCAGA
[1]
  sensor-assay potency score (higher = more potent): -0.907
